# FBW7 activator: human FBW7 E3 ligase activation, primary screen; Q969H0; AlphaScreen FBW7–phospho-cyclin E peptide binding, activator screen; normalized activity (activation), % at 26.1 µM; 650,000 tested, 0.13% active; in the data active = normalized activity above about 1.9%;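 also: purified mutant Fbw7 with reduced substrate affinity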
# MITF primary: inhibitors of human MITF. AlphaScreen MITF homodimerization, bead proximity signal. inhibition, % at 2.6 µM. 650,000 tested, 0.91% active; in the data active = inhibition above about 50%;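 also: 0% = vehicle wells with protein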
# Target sequence (O75030 whole entry, looked up): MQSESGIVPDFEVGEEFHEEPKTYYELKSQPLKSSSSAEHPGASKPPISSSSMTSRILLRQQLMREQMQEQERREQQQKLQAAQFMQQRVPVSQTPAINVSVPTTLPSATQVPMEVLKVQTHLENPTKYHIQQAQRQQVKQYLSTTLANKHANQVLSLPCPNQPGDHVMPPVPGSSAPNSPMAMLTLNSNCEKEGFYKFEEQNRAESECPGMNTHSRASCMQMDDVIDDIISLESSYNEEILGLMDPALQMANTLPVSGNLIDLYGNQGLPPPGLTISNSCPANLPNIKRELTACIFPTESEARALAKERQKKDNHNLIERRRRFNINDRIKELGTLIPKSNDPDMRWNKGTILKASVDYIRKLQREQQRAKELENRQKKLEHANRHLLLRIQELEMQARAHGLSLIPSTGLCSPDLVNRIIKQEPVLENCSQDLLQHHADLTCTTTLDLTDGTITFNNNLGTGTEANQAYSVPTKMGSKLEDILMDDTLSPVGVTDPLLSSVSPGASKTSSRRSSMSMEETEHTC
# TEAD-YAP inh: TEAD-YAP interaction inhibition; AID 1259422; HEK-TIYL cells, TEAD-Gal4/YAP UAS-luciferase luminescence; inhibition, % at 9.12 µM; 640,000 tested, 1.4% active; in the data active = inhibition above about 32%;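 also: 0% = median of test compound wells and 100% = reference inhibitor wells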
# GPR151 activ: activates the human receptor GPR151 | Q8TDV0 | activation, % at 11.2 µM | AID 1508602 | 650,000 tested, 1% active | PathHunter beta-arrestin GPR151 cells, luminescence; in the data active = activation above about 4.9%;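 also: 0% = median of compound wells and 100% = cells with positive control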
# GPR151 conf act: human GPR151 activation, confirmation screen. shares compounds with GPR151 activ. GPR151 PathHunter beta-arrestin cells, luminescence, 90 min; % of EA-reagent control over plate median. activation, % at 11.2 µM. 6,700 tested, under 10 active. AID 1508609;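 active = mean percent activation across replicates above the confirmation screen cutoff of 4.91%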
# GPR119 counter: GPR119 activation, counter-screen for GPR151 activators. 6,700 tested, 0.3% active. shares compounds with GPR151 activ. activation, % at 11.2 µM. GPR119 PathHunter beta-arrestin cells, luminescence, 90 min; 0 = compound-well median, 100 = enzyme-acceptor control. AID 1508611;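 active = mean percent activation in the counterscreen above 29.09%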;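 also: counterscreen on off-target GPR119 to flag nonselective hits from the GPR151 activator screen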
# * marks the source's active call; other numbers are inactive results; x = not tested or not shown. An excerpt weighted towards active compounds, which were near 3.5% of everything screened.
SMILES,FBW7 activator,MITF primary,TEAD-YAP inh,GPR151 activ,GPR151 conf act,GPR119 counter
Cc1nc2ccccc2c(=O)n1NC(=O)c1cccc(Br)c1,0,14,-13,0,x,x
N#Cc1c(NC(=O)c2nn3c(C(F)(F)F)cc(-c4cccs4)nc3c2Cl)sc2c1CCCCC2,0,7,-3,0,x,x
O=[N+]([O-])c1cc([N+](=O)[O-])c2nonc2c1Nc1cccc(C(F)(F)F)c1,1,18,6,7.1*,1,-10
Brc1cccc(-c2nnc(CN3CCN(Cc4ccccc4)CC3)o2)c1,0,2,-1,6.0*,0,-4
Cc1ccc(OCC(=O)NNC(=O)c2cccc(C)c2)cc1,0,-5,-4,-1,x,x
CN(C)S(=O)(=O)c1ccc(C(=O)CSc2n[nH]c(N)n2)cc1,0,0,-31,9.6*,0,3
Cc1ccc(S(=O)(=O)N(CC(=O)N2CCCCCC2)c2cccc([N+](=O)[O-])c2)cc1,0,3,-4,1,x,x
Cc1sc2nc(CSCC(=O)NC3CC3)[nH]c(=O)c2c1C,0,-10,-3,6.1*,0,2
O=C(CSc1nc(=O)n(CCCO)c2c1CCCC2)N1CCN(c2ccccc2)CC1,0,8,6,-1,x,x
CCOc1ccc(C(=O)Nc2ccc(S(=O)(=O)NC(C)(C)C)cc2)cc1OCC,0,24,2,5.9*,1,-4
Cc1cccc(C(=O)Nc2ccc3nc(N4CCCCC4)cc(C)c3c2)c1,0,-8,-7,5.8*,0,8
N/C(=N\OC(=O)CCCN1C(=O)c2ccccc2C1=O)c1ccccn1,0,1,1,5.3*,2,1
Cc1ccc(-n2cnc3cc(C(=O)NCCc4ccccc4)ccc32)c(C)c1,0,-7,6,5.5*,0,-12
CC(=O)Nc1nnc(SCC(=O)N2CCN(c3ccccc3)CC2)s1,0,-13,6,-1,x,x
Cc1ccc(S(=O)(=O)N2C(=O)CCC2C(=O)O/N=C(\N)c2cccnc2)cc1 (stereo not drawn),0,3,2,5.2*,1,7
CC(C)N1C(=O)CC(Nc2ccc(N3CCOCC3)cc2)C1=O (stereo not drawn),0,1,-27,0,x,x
COc1ccc(Cc2noc(-c3ccc([N+](=O)[O-])cc3)n2)cc1,0,11,11,0,x,x
CC1CN(c2nc3c(c(=O)[nH]2)CCN(Cc2c(O)ccc4ccccc24)C3)CC(C)O1 (stereo not drawn),0,9,4,5.2*,1,1
COc1cc(NC(=O)c2cc([N+](=O)[O-])ccc2N2CCN(C)CC2)c2ncccc2c1,0,3,-9,1,x,x
Cc1ccc2cc(C#N)c(N3CCCN(C(=O)c4ccco4)CC3)nc2c1C,0,4,4,-1,x,x
Cc1ccccc1N1CC(O)=C(c2nc3ccccc3[nH]2)C1=N,0,-3,-3,0,x,x
O=C(NCCC(c1ccccc1)c1ccccc1)Nc1cc(F)c(F)cc1Cl,1,9,7,0,x,x
CCOc1cc(/C=N/Nc2nc3c(c(=O)[nH]c(=O)n3C)n2CC(C)C)ccc1O,0,4,1,6.6*,1,5
Cc1nc(N(C)c2ccc(C(C)C)cc2)c2c(C)c(C(=O)Nc3ccc(C(C)C)cc3)sc2n1,0,1,-4,0,x,x
S=C1NC2(CCCCC2)N=C1c1ccccc1,0,-7,-11,8.1*,0,9
SMILES,FBW7 activator,MITF primary,TEAD-YAP inh,GPR151 activ,GPR151 conf act,GPR119 counter
CCCSc1nnc(NC(=O)c2cccc(OC)c2)s1,0,17,-4,-2,x,x
O=C(CCc1csc2nc(-c3ccccc3)cn12)NC1CCCCC1,0,4,-3,0,x,x
COc1ccccc1C(=O)Nc1sc2c(c1C(=O)O)CCCC2,0,7,-2,0,x,x
CCc1c(C#N)c(N)nc(SCC(=O)c2cc3ccccc3oc2=O)c1C#N,0,1,0,9.9*,0,15
COc1ccc(C(CC(=O)NCCc2ccc(OC)c(OC)c2)NS(=O)(=O)c2ccc(OC)cc2)cc1 (stereo not drawn),0,-1,-3,-1,x,x
O=C(NC(C1CC1)C1CC1)c1cc(Cc2ccc(F)cc2)no1,0,14,-4,0,x,x
O=C1C(=O)N(c2ccc(F)cc2)C(c2cccc([N+](=O)[O-])c2)/C1=C(/O)c1ccccc1 (stereo not drawn),0,2,9,1,x,x
CCc1ccc(OCC(=O)Nc2cccc(C(C)=O)c2)c(Br)c1,0,27,-47,1,x,x
N#Cc1cccc(NC(=O)Cc2ccccc2)c1,0,18,4,7.6*,0,-4
Cc1ccc(C)n1-c1ccc(Cl)cc1C(=O)O,-1,70*,8,7.7*,-1,-9
Clc1ccc(Sc2ncnc3sc4c(c23)CCCC4)cc1,0,-1,-5,15*,0,-11
COCCCNC(=O)c1ccc(CNC(=O)c2ccc3c(c2)OCO3)cc1,0,5,3,5.7*,-1,-5
Cc1cccc(-n2ncc3c(Nc4ccc(C)cc4C)ncnc32)c1,0,8,-27,0,x,x
Cc1cc(C)nc(NC(=O)/C=C/c2ccc3c(c2)OCO3)n1,0,-3,-27,-1,x,x
O=C(CN(Cc1ccc(F)cc1)S(=O)(=O)c1ccccc1)Nc1cccc([N+](=O)[O-])c1,0,9,-1,5.1*,0,4
Cc1ccc(S(=O)(=O)NCCN=Cc2c[nH]c3ccccc23)cc1,0,20,3,0,x,x
Cc1ccc2nc(C(C#N)C(=O)c3nc(S(C)(=O)=O)ncc3Cl)[nH]c(=O)c2c1 (stereo not drawn),0,-15,8,1,x,x
Cc1ccc(C(=O)c2nocc2C(=O)c2cccs2)cc1,0,1,2,6.1*,0,-8
CCOc1cccc2sc(N(CCN(C)C)C(=O)c3cc(Cl)ccc3[N+](=O)[O-])nc12,0,16,5,7.1*,1,7
Cc1ccc(C(=O)Nc2ccc([N+](=O)[O-])cc2)c(Cl)c1,0,8,-44,15*,1,6
CC1=C(C(=O)N2CCN(C(=O)c3ccco3)CC2)C2(CCC(C)CC2)OC1=O (stereo not drawn),0,-14,6,2,x,x
Cc1nnc(SCC(=O)N2CCOCC2)n(N)c1=O,0,8,-1,3,x,x
COc1cc(OC)cc(C(=O)N2CCc3ccccc3C2CNC(=O)Nc2ccc(Cl)c(Cl)c2)c1 (stereo not drawn),0,-8,4,5.3*,1,9
COc1ccc(OC)c(C2C(C(N)=O)=C(C)Nc3nc(CCCO)nn32)c1 (stereo not drawn),1,21,-8,7.7*,1,-2
CCOc1ccc(-n2c(SCC(=O)Nc3cc(C)on3)nc3c(c2=O)SCC3)cc1,0,4,-38,5.1*,1,5
Cc1cc(C)cc(NC(=O)NC2CCNCC2)c1,0,2,-1,8.2*,0,-3
